Test results from PubChem BioAssay (NCATS).
Several values for one entry are separate records, joined by “and”; a condition that tells them apart may be missing. Equal entries are not always repeated. Records with an inconclusive call do not appear. Activity calls are given as the source filed them. Unless noted, no rule for the calls is given here.

Legend:
[1] = qHTS Assay for Identifying Gametocytocidal Compounds (AID 743244; active = well fitted curve in the direction sought with a large enough effect; an effect the other way counts as inactive or inconclusive; also: potency is read from the fitted curve at half-maximal effect;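 as to max response: % is scaled to controls: 0 for no effect and ±100 for the full control effect; actives lower the fluorescent signal which means gametocytes are killed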); details: P. falciparum 3D7 stage III-V gametocytes, alamarBlue, 72 h; max response: stronger effect = lower value
Outline: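 In this qHTS viability screen, late-stage 3D7 gametocytes are incubated with compound for 72 h, then with alamarBlue for 24 h; reduced resorufin fluorescence marks killing.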

[2] = qHTS profiling of the MIPE4 collection as inhibitors of Plasmodium falciparum (3D7) proliferation (AID 743344);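 also: scaled between DMSO vehicle wells and 0.29 µM artemisinin as full inhibition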; details: P. falciparum 3D7 in erythrocytes, SYBR Green DNA fluorescence, 72 h; at 28.5 µM (top of the series) unless noted
Outline: (§1)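 Parasite DNA was quantified by SYBR Green I fluorescence (ex 485, em 535 nm) after overnight lysis in saponin/Triton buffer at room temperature. Cultures at 0.3% parasitemia and 2.5% hematocrit were first exposed to compound for 72 h at 37 C; signals were normalised to artemisinin (0.29 uM) and vehicle wells.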

[3] = qHTS profiling of the MIPE4 collection as inhibitors of Plasmodium falciparum (DD2) proliferation (AID 743345); details: P. falciparum Dd2 in erythrocytes, SYBR Green DNA, 72 h; at 28.5 µM (top of the series) unless noted
Outline: as §1

[4] = qHTS profiling of the MIPE4 collection as inhibitors of Plasmodium falciparum (DD2) proliferation (Rep 2) (AID 743346); details: P. falciparum Dd2 in erythrocytes, SYBR Green DNA, 72 h; at 28.5 µM (top of the series) unless noted
Outline: as §1

[5] = qHTS profiling of the MIPE4 collection as inhibitors of Plasmodium falciparum (HB3) proliferation (AID 743347);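 also: plate controls were DMSO vehicle wells for no effect and artemisinin wells for full effect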; details: P. falciparum HB3 in erythrocytes, SYBR Green DNA, 72 h; at 28.5 µM (top of the series) unless noted
Outline: as §1

[6] = High-throughput drug toxicity screening in the BPDCN cell line Gen2.2 (AID 1224824); details: Gen2.2 BPDCN cells; at 45.8 µM (top of the series) unless noted;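 also: cells exposed to compounds for 48 h before reading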
Outline: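 Readout is ATP luminescence from Gen2.2 cells after two days of drug exposure in serum-containing medium at 37 °C. Values express percent activity, with vehicle defining full signal and 9.2 uM bortezomib defining zero.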

[7] = High-throughput drug toxicity screening in the BPDCN cell line Cal-1 (AID 1224825); details: Cal-1 BPDCN cell viability, qHTS; at 45.8 µM (top of the series) unless noted;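 also: cells exposed to compounds for 48 h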
Outline: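 Percent activity derived from CellTiter-Glo luminescence, scaling DMSO to 100% and 9.2 uM final bortezomib to 0%. BPDCN Cal-1 cells (500/well, RPMI plus 10% FBS) incubated with compounds 48 hours at 37C before reading.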

[8] = qHTS assay for measurement of the activity of small molecule inhibitors on Zika virus induced Caspase-3 activity in human iPSC derived neural progenitor cells (hNPCs) (AID 1224857; active = well fitted curve in the direction sought with a large enough effect; an effect the other way counts as inactive or inconclusive; also: nearly all actives have a fitted effect of over 65% in size; also: potency is read from the fitted curve at half-maximal effect; as to activity change, negative = inhibition: % of control where 0% means no effect)
Outline: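 In medium with heparin 2 ug/ml and cyclopamine 2 uM, hNPCs (350 cells/well) received compound for one hour and then Zika virus at 2 FFU/cell; caspase activity was measured by Caspase-Glo 3/7 luminescence 6 h post-infection.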

[9] = qHTS assay for measurement of the activity of small molecule inhibitors on Zika virus induced Caspase-3 activity in human astrocytoma cells (AID 1224859; active = well fitted curve in the direction sought with a large enough effect; an effect the other way counts as inactive or inconclusive;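 also: plate controls were ZIKV-infected untreated cells for no effect and uninfected cells for full effect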)
Outline: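 A cell-based luminescent caspase-3/7 assay used SNB-19 cells infected with ZIKV (2 FFU/cell) for 6 h following 1 h compound pretreatment.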

[10] = qHTS profiling for inhibitors of Plasmodium falciparum (DD2) proliferation (AID 743323); details: lower = more inhibition; at 28.7 µM (top of the series)
Outline: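 P. falciparum Dd2-infected erythrocytes (0.3% parasitemia, 2.5% hematocrit) exposed 72 h at 37 C, 5% CO2. Lysis with SYBR Green, overnight at room temperature, fluorescence 485/535 nm; normalized to 0.29 uM artemisinin and DMSO.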

[11] = qHTS profiling for inhibitors of Plasmodium falciparum (HB3) proliferation (AID 743324; active = well fitted curve in the direction sought with a large enough effect; an effect the other way counts as inactive or inconclusive;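 also: 100% = DMSO vehicle wells and 0% = artemisinin-treated control wells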); details: Plasmodium falciparum HB3 blood-stage proliferation; at 28.7 µM (top of the series)
Outline: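 SYBR Green fluorescence (485 ex/535 em) of lysed cultures, incubated overnight at room temperature in the dark, quantifies parasite DNA. Infected erythrocytes at 0.3% parasitemia and 2.5% hematocrit were exposed 72 h; values normalized to DMSO and 0.29 uM artemisinin controls.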

[12] = qHTS profiling for inhibitors of Plasmodium falciparum (3D7) proliferation (AID 743322);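 also: infected erythrocytes exposed to compound for 72 h before lysis; 100% = DMSO vehicle wells and 0% = 0.29 µM artemisinin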; details: P. falciparum 3D7 proliferation; at 28.7 µM (top of the series)
Outline: as §1

SMILES | max response [1] | parasite growth, % of DMSO control [2] | parasite growth remaining, % of DMSO control (lower = more inhibition) [3] | parasite growth, % of control (lower = inhibition) [4] | growth, % of control [5] | cell viability, % of control (lower = more cytotoxic) [6] | viability (% of control) [7] | Potency [8] | Potency [9] | activity, percent of control [10] | Potency [1] | remaining proliferation (% of control), lower = more inhibition [11] [%] | activity change, negative = inhibition [8] | activity change, negative = inhibition [9] | remaining parasite growth % (stronger effect = lower value) [12] [%]
COc1cc(C(=O)NS(=O)(=O)c2ccccc2C)ccc1Cc1cn(C)c2ccc(NC(=O)OC3CCCC3)cc12 | 2.7% (inactive) | 5.96% | 7.78% | 16.7% | 7.01% | 13% | 4.45% | inactive | inactive |  |  |  |  |  | 
C1Cc2[nH]nc(-c3nn[nH]n3)c2C1 | 38.3% (inactive) | 96.6% | 93.2% | 178% | 108% | 194% | 98.5% | inactive | inactive | 98.8% |  |  |  |  | 
Cn1cc(-c2[nH]c3cc(NC(=O)[C@H](N)C4CCCCC4)cc4c3c2C=NNC4=O)cn1 |  | 3.34% | 5.92% | 4.04% | 2.91% | 28.9% | 4.56% | inactive | inactive | -0.309% | 23.5 µM (active) | -1.93 |  |  | 
CC[C@@H]1C(=O)N(C)c2cnc(Nc3ccc(C(=O)NC4CCC(N5CCN(CC6CC6)CC5)CC4)cc3OC)nc2N1C(C)C (stereo not given in full) |  | 4.79% | 5.71% | 17.4% | 6.88% | 2.88% | 3.23% | inactive | inactive | 1.64% | 7.43 µM (active) |  |  |  | 
CC[C@@H]1C(=O)N(C)c2cnc(Nc3ccc(C(=O)NC4CCN(C)CC4)cc3OC)nc2N1C1CCCC1 |  | 4.91% | 6.75% | 17.2% | 6.34% | 4.74% | 2.57% | inactive | inactive | 0.0959% | 2.35 µM (active) |  |  |  | 
O=C(NCCCNc1nc(Nc2cccc(NC(=O)N3CCCC3)c2)ncc1I)c1cccs1 | -18.4% (inactive) and -12.2% (inactive) | 6.21% | 12.5% | 28.1% | 4.4% | 5.4% | 2.96% | inactive | inactive | 5.54% and 10.1% |  |  |  |  | 
COc1cc2nccc(Oc3ccc(NC(=O)C4(C(=O)Nc5ccc(F)cc5)CC4)cc3)c2cc1OC | 4.76% (inactive) | 3.93% | 10.7% | 7.46% | 2.54% | 5.49% | 5.29% | inactive | inactive | 14.8% |  |  |  |  | 
COc1ccc(CC2c3cc(OC)c(OC)cc3CC[N+]2(C)CCC(=O)OCCCCCOC(=O)CC[N+]2(C)CCc3cc(OC)c(OC)cc3C2Cc2ccc(OC)c(OC)c2)cc1OC (stereo not given) | 8.81% (inactive) | 57.8% [at 5.51 µM] | 93.6% [at 5.51 µM] | 58.2% [at 5.51 µM] | 85.6% [at 5.51 µM] | 45.2% [at 5.15 µM] | 99% [at 5.15 µM] |  |  |  |  |  | 18.4% [at 9.06 µM] (inactive) | 7.2% [at 9.06 µM] (inactive) | 
O=c1[nH]nc(Sc2ncc([N+](=O)[O-])s2)n1-c1ccc2c(c1)OCCO2 |  | 59.7% | 64.7% | 60.1% | 62.4% | 3.22% | 2.62% | 23.5 µM (active) | inactive | 65.9% | 7.43 µM (active) | 3.82 |  |  | 
CC1=C(CO)C(=O)O[C@@H]([C@@H](C)[C@H]2CC[C@H]3[C@@H]4C[C@H]5O[C@]56[C@@H](O)C=CC(=O)[C@]6(C)[C@@H]4CC[C@]23C)C1 |  | 6.08% | 7.1% | 7.54% | 3.14% | 3.38% | 1.9% | 9.35 µM (active) | inactive | -0.497% | 0.372 µM (active) |  |  |  | -1.7
COc1ccc(OC)c(-c2nnc3ccc(-c4ccc(OC)c(O[C@@H]5CCOC5)c4)nn23)c1 | -15.7% (inactive) | 5.33% | 6.53% | 16% | 8.79% | 6.73% | 3.56% | inactive | inactive | 0.138% |  |  |  |  | -0.0314
CC(C)(C)OC(=O)Nc1ccc(-c2cc(C(=O)NCCCCCCC(=O)NO)no2)cc1 |  | 4.81% | 6.42% | 12.7% | 3.96% | 4.96% | 3.94% | inactive | inactive | -0.213% | 9.35 µM (active) |  |  |  | 
Clc1ccc2ncc(-c3cccc(NC4CNC4)n3)n2c1 | -0.805% (inactive) | 10.6% | 24.5% | 24.4% | 3.87% | 15.7% | 4.56% | inactive | inactive | 12% |  | 6.95 |  |  | 
C=C1C(=CC=C2CCCC3(C)[C@@H]([C@H](C)C=CC=CC(O)(CC)CC)CC[C@@H]23)C[C@@H](O)C[C@@H]1O (stereo not given in full) | -8.25% (inactive) | 17.5% | 83.6% | 12.7% | 15% | 17.9% | 6.44% | inactive | inactive | 71.5% |  |  |  |  | 65.1
Nc1ccccc1NC(=O)c1ccc(CNC(=O)OCc2cccnc2)cc1 | -2.71% (inactive) | 25.3% | 31.3% | 25.4% | 7.7% | 2.59% | 5.69% | inactive | inactive | 92.8% |  |  |  |  | 
N#Cc1c(O)c2c(-c3ccc(-c4ccccc4O)cc3)csc2[nH]c1=O | 42.7% (inactive) | 70.3% | 94.8% | 47.7% | 71.1% | 185% | 108% | inactive | inactive | 96% |  | 87.6 |  |  | 
